Data on one compound can be found in PubChem BioAssay AID651623 (National Center for Advancing Translational Sciences (NCATS), 2012).

Calls of active or inactive are those of the source.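 The calls were made as follows: active = inhibition of at least 60% at 114 µM; inconclusive = inhibition from 30% up to below 60% at 114 µM; inactive = inhibition below 30% at 114 µM.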

Sequence of Ubiquitin carboxyl-terminal hydrolase 8 (Homo sapiens) (P40818 whole entry, looked up): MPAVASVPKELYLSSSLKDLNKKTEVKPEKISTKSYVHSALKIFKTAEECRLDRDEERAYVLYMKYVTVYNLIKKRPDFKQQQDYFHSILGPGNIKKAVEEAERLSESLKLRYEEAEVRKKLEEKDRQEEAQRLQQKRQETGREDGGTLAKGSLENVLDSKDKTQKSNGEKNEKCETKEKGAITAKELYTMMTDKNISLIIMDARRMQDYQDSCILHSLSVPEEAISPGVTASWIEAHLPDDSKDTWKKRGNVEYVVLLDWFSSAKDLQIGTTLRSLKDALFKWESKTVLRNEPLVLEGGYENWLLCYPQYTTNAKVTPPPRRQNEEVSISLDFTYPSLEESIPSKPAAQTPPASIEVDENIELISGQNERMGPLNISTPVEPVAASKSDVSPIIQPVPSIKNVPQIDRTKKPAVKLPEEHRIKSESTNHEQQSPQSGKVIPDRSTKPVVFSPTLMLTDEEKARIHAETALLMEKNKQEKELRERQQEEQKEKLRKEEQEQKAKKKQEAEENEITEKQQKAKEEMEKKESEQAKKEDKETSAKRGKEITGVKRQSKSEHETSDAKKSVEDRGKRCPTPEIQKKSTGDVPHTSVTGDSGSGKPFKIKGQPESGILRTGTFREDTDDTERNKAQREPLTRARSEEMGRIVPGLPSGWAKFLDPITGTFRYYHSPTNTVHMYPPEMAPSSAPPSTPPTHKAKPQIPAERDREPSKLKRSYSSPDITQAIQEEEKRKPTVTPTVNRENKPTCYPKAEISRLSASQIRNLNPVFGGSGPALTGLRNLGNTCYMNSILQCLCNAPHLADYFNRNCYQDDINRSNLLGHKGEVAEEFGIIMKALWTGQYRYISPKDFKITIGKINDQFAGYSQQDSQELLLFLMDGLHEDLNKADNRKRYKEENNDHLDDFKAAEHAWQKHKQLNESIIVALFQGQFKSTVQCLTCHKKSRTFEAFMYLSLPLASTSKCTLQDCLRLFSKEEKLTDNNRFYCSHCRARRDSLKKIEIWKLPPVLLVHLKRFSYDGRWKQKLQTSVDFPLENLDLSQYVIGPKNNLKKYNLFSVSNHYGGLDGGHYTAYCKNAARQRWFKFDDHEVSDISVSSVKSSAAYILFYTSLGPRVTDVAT

This assay concerns the target Ubiquitin carboxyl-terminal hydrolase 8 (Homo sapiens) (UniProt P40818). As to the kind of experiment: Inhibitors of USP1/UAF1: SAR in USP8 diubiquitin SDS-PAGE gel assay. The note with it: USP8 K63 diubiquitin cleavage; series mostly up to 114 µM. From the text: Deubiquitinating enzymes (DUBs) are a class of enzymes that can cleave isopeptide bond formed between the C-terminal carboxylate of ubiquitin and a lysine side-chain amino group on the target protein. Among them, ubiquitin specific proteases (USPs) constitute the largest DUB family. Human USPs are emerging as promising targets for pharmacological intervention because of their connection to a number of human diseases, including prostate, colon and breast cancer (1, 2), pediatric acute lymphoblastic leukemia (3), and familial cylindromatosis (4). The advantage of inhibiting USPs lies in the potential specificity of therapeutic intervention that can lead to better efficacy and reduce nonspecific side effects. In a collaboration between the University of Delaware and the NIH Chemical Genomics Center, a high-throughput screen assay was developed to screen for USP1/UAF1 inhibitors (5). […]
The inhibition assay contains 80 nM USP8, 2 microM K63 linked diubiquitin, and inhibitors at varied concentrations (0.08 microM - 114 microM). […] The intensity of the individual diubiquitin and monoubiquitin band was quantified using Quantity One 4.3.1 (Biorad, Hercules, CA). The percentage of the conversion was determined and used to calculate the reaction rate. […]
On to `Cc1cnc(-c2ccccc2C(C)C)nc1NCc1ccc(-n2ccnn2)cc1`, for which the compound was called inactive.
